# From PubChem BioAssay
# This is a sample that favours compounds with a hit; in the whole collection about 6.8% have one here.
# KB-3-1 cytotox = KB-3-1 parental cell cytotoxicity. KB-3-1 viability, CellTiter-Glo ATP luminescence, 72 h. Potency, µM (titrated, usually from 46.1 µM), actives largely listed as cytotoxic. 400,000 compounds, 1.4% hits; also: % is scaled to controls: 0 for no effect and ±100 for the full control effect; nearly all actives have a fitted effect of over 60% in size
#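 Multi-concentration cytotoxicity screen in KB-3-1 cells grown in DMEM lacking phenol red with 10% FBS. After 72 h at 37 °C with compound, ATP-dependent luminescence was recorded.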
# SW480 rerep = DNA re-replication induction in SW480 cells; SW480 DNA re-replication, Hoechst DNA content imaging, 48 h; Potency, µM (highest dose often 46.1 µM), for the others: at the top dose re-replication activation, hits mostly activators; 340,000 compounds, 1.8% hits; also: % of control where 0% means no effect; nearly all actives have a fitted effect of over 55% in size
#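 Treated cells incubate 48 hr (37 C, 5% CO2), are stained 40 min with Hoechst, and nuclear fluorescence is enumerated; a rise in nuclei with high DNA signal marks re-replication.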
# KB-V1 cytotox = kills drug-selected multidrug resistant KB-V1 cells; KB-V1 MDR cells viability, CellTiter-Glo, 72 h; Potency, µM (doses to about 46.1 µM), usual class: cytotoxic; 400,000 compounds, 3.4% hits; also: % is scaled to controls: 0 for no effect and ±100 for the full control effect; nearly all actives have a fitted effect of over 60% in size
#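 KB-V1 cells (P-gp-expressing MDR subline of KB-3-1) in phenol-red-free DMEM with 10% FBS were exposed to library compounds over a concentration series for 72 h at 37 degrees C. Viability read by CellTiter-Glo luminescence; concentration-effect curves fitted after normalization.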
# PTAP TSG101 blk = blocks PTAP/TSG101 interaction to inhibit HIV-1 budding. AID 493005. Potency, µM (titrated, usually from 115 µM), for the others: at the highest dose activity change, negative = inhibition, usual class: inhibitors. Q99816. 340,000 tested, under 10 active. Fluorescence polarization, FITC-PTAP peptide / Tsg101 binding; active = well fitted inhibition curve with a large enough effect in the main read-out, with a control signal flat, not every such curve was filed as active; inconclusive = small, poorly fitted or top-dose-only effect, or effect the other way, or a change in a side signal; inactive = no such curve, though single readings can be large or run the other way; also: % of control where 0% means no effect
# Target sequence (Q99816 whole entry, looked up): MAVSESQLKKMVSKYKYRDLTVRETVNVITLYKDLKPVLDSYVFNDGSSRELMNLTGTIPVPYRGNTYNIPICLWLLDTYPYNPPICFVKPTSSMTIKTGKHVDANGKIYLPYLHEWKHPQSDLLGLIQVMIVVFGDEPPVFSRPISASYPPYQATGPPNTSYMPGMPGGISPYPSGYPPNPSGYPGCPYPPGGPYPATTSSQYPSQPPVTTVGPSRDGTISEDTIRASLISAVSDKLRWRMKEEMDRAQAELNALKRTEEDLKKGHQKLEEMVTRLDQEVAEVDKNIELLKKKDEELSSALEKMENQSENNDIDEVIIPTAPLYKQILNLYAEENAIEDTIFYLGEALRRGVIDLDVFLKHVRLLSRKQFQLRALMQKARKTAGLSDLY
#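 Compounds were pin-transferred onto Tsg101 binding domain (10 uM final) in HEPES pH 7.5 buffer, then FITC-PTAP peptide was added at 50 nM final. After 20 min at RT, polarization reported peptide displacement across a qHTS concentration series.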
# MCF10A rereplic = DNA re-replication induction in MCF 10a cells; AID 624296; Potency, µM (doses to about 46.1 µM), for the others: at the top dose activity, positive = re-replication, usual class: activators; 350,000 compounds, 2.9% hits; MCF 10A DNA re-replication, Hoechst nuclear intensity, 48 h; also: % of control where 0% means no effect; nearly all actives have a fitted effect of over 50% in size
# PINK1 expr mod = PINK1 expression modulation; AID 624263; Potency, µM (doses to about 76.6 µM), for inactives: top-dose activation (PINK1 increase), usual class: activators; 410,000 compounds, 0.2% hits; PINK1 immunofluorescence, high-content cytometry, 24 h; active = well fitted activation curve with a large enough effect; inconclusive = small, poorly fitted or top-dose-only effect; cell line not stated here; also: % of control where 0% means no effect; nearly all actives have a fitted effect of over 65% in size
#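 Measures PINK1 amount and localization on or inside mitochondria by immunofluorescence. Stable cells get compounds at 5 concentrations for 24 hours before fixation and staining; CCCP controls included.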
# Starred values were filed as active, the others as inactive; i = inactive; ? = inconclusive; nt = no result given; [ ] = another dose, or the depositor's remark. Unless noted, calls follow the shape of the dose curve; as a rule, active = well fitted curve in the direction sought with a large enough effect; inconclusive = small, poorly fitted or top-dose-only effect, or another doubt; inactive = no such curve, though single readings can be large; an effect the other way counts as inactive or inconclusive. Potency is read from the fitted curve at half-maximal effect.
SMILES,KB-3-1 cytotox,SW480 rerep,KB-V1 cytotox,PTAP TSG101 blk,MCF10A rereplic,PINK1 expr mod
O=S(=O)(NOCc1ccc(Cl)cc1)c1ccc(Cl)cc1,i,4.2%,i,-0.4%,?,6.2%
Cc1ccc(SCC(=O)OCC(=O)NCCNC(=O)COC(=O)CSc2ccc(C)c(C)c2)cc1C,0.0052µM*,-1.1%,i,-3.7%,13.2%,1.1%
Cc1ccc(-c2noc(CCCC(=O)NCC3CCCO3)n2)cc1 (stereo not given),i,-6.9%,i,-1.5%,-1.3%,1.3%
O=C(CSc1nc2ccc(Nc3nc(N4CCCC4)nc(N4CCCC4)n3)cc2s1)NCc1ccco1,i,-8.9%,i,-1.0%,5.8µM*,-0.3%
FC(F)(F)c1cnc(-c2cnc(-c3cccnc3)nc2)c(Cl)c1,i,8.9%,i,-0.4%,10.0%,1.4%
COC(=O)c1ccc(-n2nnnc2SCC(=O)Nc2cc(OC)ccc2OC)cc1,i,-10.5%,i,-10.6%,-10.7%,nt
CCOC(=O)c1cnc2ccc(OCC)cc2c1NCc1cccnc1,?,-0.2%,?,0.2%,23.1µM*,2.1%
CCc1c(C)nc2ncnn2c1N1CCCC(C(=O)Nc2cc(F)ccc2C)C1 (stereo not given),i,-2.2%,i,-6.6%,-0.9%,-1.0%
O=C(C1COc2ccccc2O1)N1CCN(S(=O)(=O)c2cc(F)ccc2F)CC1 (stereo not given),i,0.6%,i,-6.9%,-1.8%,-0.3%
Cc1c(C(=O)N2CC3CCC2C3)sc2ncnc(NCCc3ccccn3)c12 (stereo not given),nt,nt,nt,nt,nt,-0.6%
O=C1/C(=C\c2ccccc2)CCC/C1=C/c1ccccc1,?,?,?,-1.2%,14.6µM*,0.0%
Cc1[nH]n(-c2ccccc2)c(=O)c1N=Nc1ccccc1O,9.2µM*,?,i,-4.1%,6.6%,-0.4%
CCOCc1cnc(C)nc1NCC(=O)c1c(C)[nH]c2ccccc12,23.1µM*,0.6%,i,-14.6%,16.7%,-0.6%
COc1cc2cnc(-c3ccccc3)c(-c3cccc(C(F)(F)F)c3)c2cc1OC,?,?,?,-4.8%,-6.0%,3.6%
CCc1cc(-c2nnn(CCC3COCCO3)c2CC)ccc1-c1cn(CCc2c[nH]c3ccccc23)nn1 (stereo not given),i,nt,i,nt,nt,-1.2%
Brc1ccc(CSc2nnc(Cc3c[nH]c4ccccc34)o2)cc1,i,0.0%,18.4µM*,0.9%,?,1.9%
NC(=S)Nc1cccc2cc3ccccc3cc12,i,11.6µM*,i,-9.3%,?,1.5%
CCc1ccc(N2CCn3c2nc2c3c(=O)n(CCc3ccccc3)c(=O)n2C)cc1,nt,nt,nt,nt,nt,0.8%
O=C(COc1ccccc1)N(CCc1ccccc1)c1nc(-c2ccc(F)cc2)cs1,i,11.0%,14.6µM*,-2.3%,28.3%,1.1%
CCN1CCCC1CN(Cc1cc2ccc(C)cc2[nH]c1=O)C(=S)Nc1ccc(F)cc1 (stereo not given),i,-5.0%,i,1.2%,6.51µM*,2.2%
Cc1ccc(S(=O)(=O)Nc2cccc(-c3ccc(N4CCCCC4)nn3)c2)s1,i,nt,i,nt,nt,0.5%
Cc1ccccc1CN1C(=O)C(O)(CC(=O)c2ccccc2)c2cc(Cl)ccc21 (stereo not given),nt,nt,nt,nt,nt,3.4%
CCc1nc(Sc2nc(C)cc(C)n2)c2oc3ccccc3c2n1,?,?,16.4µM*,0.2%,?,1.8%
CCCCc1ccc(NC(=O)CSCc2cc(=O)[nH][nH]2)cc1,i,-2.7%,?,-0.5%,12.6µM*,6.4%[38.3 µM]
CC1(C)NC(=O)N(CCOCCOc2ccc3ccccc3c2Br)C1=O,i,-0.7%,20.6µM*,-2.9%,11.4%,16.7%[38.3 µM]
SMILES,KB-3-1 cytotox,SW480 rerep,KB-V1 cytotox,PTAP TSG101 blk,MCF10A rereplic,PINK1 expr mod
Cc1nc2ccccc2c2nc3ccccc3n12,i,23.1%,i,-8.2%,?,nt
CC(C)(O)C#Cc1ccc(C(=O)N2CCN(c3ccccc3)CC2)cc1,i,3.26µM*,i,-4.9%,?,1.3%
CC(C)c1ccc2c(c1)CCC1C(C)(CN)CCCC21C (stereo not given),20.6µM*,3.26µM*,?,-1.2%,16.4µM*,-3.8%
CNC(=S)Nc1cccc([N+](=O)[O-])c1,i,0.3%,i,-1.9%,10.3%,-1.0%
CCc1cccc(C)c1NC(=O)CN1CCCN(Cc2ccccc2Cl)S1(=O)=O,?,nt,i,nt,nt,-0.7%
O=C(c1cccc(S(=O)(=O)N2CCCCC2)c1)N1CCCCC1,i,-2.5%,14.6µM*,-2.5%,8.2%,-17.7%[38.3 µM]
CCOc1ccc(NC(=O)Cn2c(=O)n(CCc3ccccc3)c(=O)c3c4c(sc32)CCCC4)cc1,i,nt,i,nt,nt,1.0%
CCOC(=O)CSc1nc2cc3c(cc2c(=O)n1CCCC(=O)NCc1ccc2c(c1)OCO2)OCO3,nt,nt,nt,nt,nt,-0.4%
COc1cc(C(=O)Nc2cc(C(F)(F)F)ccc2Cl)cc(OC)c1OC,i,-5.7%,20.6µM*,-2.3%,3.6%,5.3%
COc1cc2ncnc(NCc3ccccc3)c2cc1OC,i,-3.6%,?,-3.8%,6.51µM*,-1.0%
Cc1cnc(-n2ncc(C(=O)N(CCO)C(C)C)c2-c2cccs2)nc1-c1ccc(F)cc1,nt,nt,nt,nt,nt,-1.0%
C=C1C(=O)C23C(O)C1CCC2C12CCCC(C)(COC(C)=O)C1C(O)C3(O)OC2 (stereo not given),13µM*,?,?,-1.3%,0.731µM*,-0.6%
COc1ccc(CNC(=O)Cc2c(C)c3cc4c(C)coc4cc3oc2=O)cc1OC,nt,nt,nt,nt,nt,-1.3%
COc1cc(NC(=O)c2ccc(COc3ccccc3Br)o2)cc(OC)c1OC,i,10.2%,7.31µM*,-0.8%,?,-1.1%
CCOC(=O)c1cc(-c2ccccc2)n(-c2cccc(C(=O)Nc3cccc(F)c3)c2)c1C,i,nt,i,nt,nt,0.6%
O=C1CCSc2ccc(S(=O)(=O)Nc3ccc(Cl)c(C(F)(F)F)c3)cc2N1,i,nt,i,nt,nt,1.2%
O=C(c1cccc(S(=O)(=O)Nc2ccccc2Cl)c1)N1CCN(c2ccccc2O)CC1,i,-15.4%,i,-4.3%,-0.6%,-1.5%
O=C(/C=C/c1cccc(Cl)c1)Nc1ncccn1,i,-9.3%,?,-3.2%,0.8%,1.9%
CCCN(Cc1cc2cc(C)ccc2[nH]c1=O)C(=O)c1cccc(OC)c1,16.4µM*,17.8%,7.31µM*,-3.8%,14.4%,0.4%
CCn1c(=O)cc(SCC(=O)N2CCOCC2)c2ccccc21,i,-6.9%,?,nt,-2.5%,3.1%[38.3 µM]
COc1ccc(C2Nc3ccccc3C(=O)N2Cc2ccccc2)cc1CSc1ccccn1 (stereo not given),i,-5.0%,4.61µM*,-0.8%,13.7%,0.5%
